Assay outcomes: PubChem BioAssay, National Center for Advancing Translational Sciences (NCATS)
p53null 32C kill = kills p53 null cells at the permissive temperature; 0.62% of 55,000 active; H1299-neo p53 null cells, ATP luminescence, 24 h, 32C; Potency, µM (highest dose often 46.1 µM), usual class: cytotoxic; AID 903; also: nearly all actives have a fitted effect of over 55% in size
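H1299-neo (p53 null) cells, 600/well, treated 24 h at 32C with compound up to 46 uM; ATPlite luminescence viability, normalized to DMSO and 100 uM tamoxifen; AC50 by Hill fit.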
PMP22 txn prim = modulates PMP22 transcription in S16 Schwann cells; S16 Pmp22-F2sN Schwann cells, FLuc/NLuc coincidence luminescence, 24 h; Potency, µM (highest dose often 57.5 µM), actives largely listed as inhibitors; 2% of 43,000 active; AID 1508649; active = clear falling dose curves in both reporters; inconclusive = both reporters move, but less clearly or upward; inactive = either reporter flat; the % is the NLuc reporter signal
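Rat S16 Pmp22-F2sN cells, 500-1,000/well in phenol red-free DMEM + 10% FBS, compound-treated 24 h (37C, 5% CO2). Luminescence: FLuc read, Stop&Glo added, NLuc read.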
pS6 MEF inh = mTORC1 pathway inhibition measured by phospho-rpS6. Tsc2-/- p53-/- MEF, phospho-rpS6 immunofluorescence/PI, 24 h. Potency, µM (doses to about 38.3 µM), actives largely listed as inhibitors. 0.78% of 44,000 active. AID 493208; also: nearly all actives have a fitted effect of over 50% in size
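Compounds act on Tsc2-/-, p53-/- fibroblasts carrying an empty vector for 24 h before fixation and dual staining for phospho-S6 and DNA (propidium iodide). Values are percentages of cells above a rapamycin-defined pS6/PI threshold.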
p53null 39C tox = kills p53 null cells at the nonpermissive temperature; H1299 p53-null (neo) cells, 39C, ATPlite viability, 24 h; Potency, µM (highest dose often 46.1 µM), most hits filed as cytotoxic; 0.97% of 55,000 active; also: nearly all actives have a fitted effect of over 50% in size
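Cells seeded at 600/well, 37C overnight. Compound added (up to 46 uM), plates shifted to 39C for 24 hr. ATPlite added, luminescence read after 20 min at room temperature.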
S16 F2sN tox = toxic to S16 Pmp22-F2sN Schwann cells | Potency, µM (highest dose often 57.5 µM), usual class: cytotoxic | 0.48% of 43,000 active | S16 Pmp22-F2sN Schwann cells viability, CellTiter-Glo, 24 h; also: nearly all actives have a fitted effect of over 65% in size
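Seed 500-1,000 S16 Pmp22-F2sN cells per well in phenol-red-free DMEM with 10% heat-inactivated FBS; pin-add 23 nL compound; incubate 24 h at 37C; add CellTiter-Glo, wait 15 min protected from light; read luminescence.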
NLuc saturating = NanoLuc enzyme inhibition artifact for PMP22 screen | shares compounds with PMP22 txn prim | Secreted NLuc enzyme (filtered S16 cell medium), Nano-Glo luminescence | Potency, µM (highest dose often 57.5 µM), actives largely listed as inhibitors | 4% of 690 active | AID 1508638
NLuc Km ctr = inhibits NanoLuc under Km conditions, PMP22 counter-screen. secreted NLuc enzyme, coelenterazine luminescence, Km conditions. shares compounds with PMP22 txn prim. Potency, µM (doses to about 57.5 µM), usual class: inhibitors. 5% of 690 active
FLuc ctr PMP22 = inhibits firefly luciferase, PMP22 counter-screen | shares compounds with PMP22 txn prim | purified P. pyralis FLuc, luminescence, 10 min | Potency, µM (top dose mostly 57.5 µM), most hits filed as inhibitors | 690 tested, under 10 active
Target sequence (P08659 whole entry, looked up): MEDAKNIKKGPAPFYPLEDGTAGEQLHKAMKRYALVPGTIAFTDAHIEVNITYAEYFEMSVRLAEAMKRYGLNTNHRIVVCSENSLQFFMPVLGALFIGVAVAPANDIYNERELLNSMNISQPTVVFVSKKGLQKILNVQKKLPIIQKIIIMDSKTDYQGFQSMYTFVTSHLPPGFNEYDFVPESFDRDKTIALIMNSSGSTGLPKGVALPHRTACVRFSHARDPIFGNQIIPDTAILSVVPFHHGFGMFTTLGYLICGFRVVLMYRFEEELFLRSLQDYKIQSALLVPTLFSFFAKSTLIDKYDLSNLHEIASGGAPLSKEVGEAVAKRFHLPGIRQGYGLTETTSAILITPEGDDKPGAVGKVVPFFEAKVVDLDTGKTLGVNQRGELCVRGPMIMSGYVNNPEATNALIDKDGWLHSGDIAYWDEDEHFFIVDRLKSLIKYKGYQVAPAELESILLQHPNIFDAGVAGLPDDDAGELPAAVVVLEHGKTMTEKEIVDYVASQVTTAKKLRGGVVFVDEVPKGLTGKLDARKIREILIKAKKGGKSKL
S16 F2sN tox cnf = confirmation of cytotoxicity in S16 Pmp22-F2sN Schwann cells (luciferase reporters placed in the Pmp22 gene); shares compounds with PMP22 txn prim; 7% of 690 active; S16 Schwann cells viability, CellTiter-Glo ATP luminescence, 24 h; Potency, µM (titrated, usually from 57.5 µM), usual class: cytotoxic
PMP22 txn cnf = PMP22 transcription modulation, confirmatory; shares compounds with PMP22 txn prim; S16 Schwann cells Pmp22-F2sN, dual luciferase, 24 h; Potency, µM (titrated, usually from 57.5 µM), most hits filed as inhibitors; 22% of 690 active; AID 1508646; active = clear falling dose curves in both reporters; inconclusive = both reporters move, but less clearly or upward; inactive = either reporter flat; the % is the FLuc reporter signal
Each line names hits and unclear results; the compound was inactive in the other large screens (follow-up assays come after a bar, where shown). Hits are enriched below; roughly 3.2% of the tested compounds scored in any of these assays. Unless noted, calls follow the shape of the dose curve; as a rule, active = well fitted curve in the direction sought with a large enough effect; inconclusive = small, poorly fitted or top-dose-only effect, or another doubt; inactive = no such curve, though single readings can be large; an effect the other way counts as inactive or inconclusive.

CN(C)c1ccc(C(=O)Nc2cccc(-c3nc4cccnc4s3)c2)cc1	PMP22 txn prim inconclusive
Cc1cccc(CCn2c(=O)c3ccccc3n(CC(=O)Nc3ccccc3F)c2=O)c1	PMP22 txn prim 16µM | NLuc saturating inactive | NLuc Km ctr inactive | FLuc ctr PMP22 inactive | S16 F2sN tox cnf inactive | PMP22 txn cnf inactive
O=C(CCCCn1c(=O)c2ccccc2n(CC(=O)Nc2ccc(F)cc2F)c1=O)NCc1ccccc1Cl	PMP22 txn prim 16µM | NLuc saturating inactive | NLuc Km ctr inactive | FLuc ctr PMP22 inactive | S16 F2sN tox cnf inactive | PMP22 txn cnf inconclusive
CCC1CCCCN1C(=O)c1nn(-c2ccc(C)cc2)c(=O)c2c1c1ccccc1n2C (stereo unspecified)	PMP22 txn prim inconclusive
CC1Cc2cc(S(=O)(=O)NCCc3ccc(Cl)cc3)ccc2N1C(=O)C1CCC1 (stereo unspecified)	none (no result: PMP22 txn prim, S16 F2sN tox)
COc1ccc(NC(=O)c2ccc3c(c2)c(C)c(C)n3Cc2ccc(F)cc2)cc1	PMP22 txn prim 15µM, pS6 MEF inh inconclusive, p53null 39C tox inconclusive | NLuc saturating inactive | NLuc Km ctr inactive | FLuc ctr PMP22 inactive | S16 F2sN tox cnf inactive | PMP22 txn cnf inactive
CCOC(=O)c1ccc(-c2ccc(/C=C(\C#N)C(=O)Nc3cccc(C)c3)o2)cc1	PMP22 txn prim inconclusive | NLuc saturating inconclusive | NLuc Km ctr inactive | FLuc ctr PMP22 inactive | S16 F2sN tox cnf inactive | PMP22 txn cnf 17µM
CCOC(=O)C1CCN(C(=O)c2cc3ccc4cccnc4c3[nH]2)CC1	none
COc1ccc(NC(=O)Cn2c(=O)n(Cc3ccccc3Cl)c(=O)c3cc(OC)c(OC)cc32)cc1OC	PMP22 txn prim 13µM | NLuc saturating inactive | NLuc Km ctr inactive | FLuc ctr PMP22 inactive | S16 F2sN tox cnf inactive | PMP22 txn cnf inactive
CC(=O)N1CCc2c(sc3c2c(=O)n(-c2ccccc2Cl)c(=O)n3Cc2cccc(C)c2)C1	PMP22 txn prim inconclusive
Cc1ccc(NC(=O)/C(C#N)=C/c2cc(C)n(-c3ccc(Br)cc3)c2C)cc1C	PMP22 txn prim 12µM | NLuc saturating inactive | NLuc Km ctr inactive | FLuc ctr PMP22 inactive | S16 F2sN tox cnf inactive | PMP22 txn cnf inconclusive
CCOC(=O)c1c(C)n(-c2ccccc2)c2ccc(OC(=O)COc3ccc(Cl)cc3)cc12	none
COc1ccc(-c2c(C)nn3c(N4CCN(c5cc(Cl)ccc5C)CC4)cc(C)nc23)cc1OC	PMP22 txn prim 15µM | NLuc saturating inactive | NLuc Km ctr inconclusive | FLuc ctr PMP22 inactive | S16 F2sN tox cnf inactive | PMP22 txn cnf inactive
COc1ccc(-n2cc(-c3ccc4c(c3)OCO4)n(CC(=O)Nc3cccc(C)c3C)c2=O)c(OC)c1	p53null 39C tox inconclusive, S16 F2sN tox inconclusive
Cc1cc(Nc2ccc(F)cc2)nc(-n2nc(C)cc2C)n1	PMP22 txn prim inconclusive, S16 F2sN tox inconclusive | NLuc saturating inconclusive | NLuc Km ctr inactive | FLuc ctr PMP22 inactive | S16 F2sN tox cnf inconclusive | PMP22 txn cnf 16µM
COc1ccccc1-c1nn(CCC(=O)Nc2cccc(C(C)=O)c2)c2nc(C)cc(C)c12	PMP22 txn prim inconclusive
